From PubChem BioAssay (NCI)
Compounds without any hit were thinned out: in the full panel of roughly 79,000, 15% have a hit. Activity calls are given as the source filed them. No stated cut-off is given here; in the data, active means growth inhibition above about 70%; inactive means the rest.

Tests used:
[1] = NCI Yeast Anticancer Drug Screen. Data for the rad50 strain (AID 155);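 further: 0% = growth of vehicle-only cultures of the same strain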; conditions: S. cerevisiae rad50 strain growth inhibition; at 50.0 µM; active compounds read high
How it was run: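 Yeast carrying a defined DNA repair defect were exposed to test compounds, and growth was compared with vehicle-treated controls to give percent inhibition.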

[2] = NCI Yeast Anticancer Drug Screen. Data for the mec2-1 strain (AID 157); conditions: S. cerevisiae mec2-1 strain, at 50.0 µM, active compounds read high
How it was run: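 Cells of the genetically defined mec2-1 yeast strain are incubated with test compound. Inhibition of growth is calculated against vehicle-treated controls.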

[3] = NCI Yeast Anticancer Drug Screen. Data for the sgs1 mgt1 strain (AID 161);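 further: 0% = growth of cultures given vehicle only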; conditions: S. cerevisiae sgs1 mgt1 strain, at 50.0 µM, active compounds read high
How it was run: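 Inhibition of yeast growth, normalised to vehicle-treated controls, is reported for a strain bearing genetic alterations in DNA damage repair.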

[4] = NCI Yeast Anticancer Drug Screen. Data for the cln2 rad14 strain (AID 165);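 further: 0% = growth equal to vehicle treated cultures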; conditions: S. cerevisiae cln2 rad14 strain, at 50.0 µM, active compounds read high
How it was run: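 The screen exposed genetically defined yeast (cln2 rad14) to test compounds and scored growth inhibition relative to vehicle-treated controls.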

[5] = NCI Yeast Anticancer Drug Screen. Data for the bub3 strain (AID 167); conditions: S. cerevisiae bub3 mutant strain, at 50.0 µM, active compounds read high
How it was run: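 Compounds were applied to a genetically altered yeast strain carrying a cell-cycle control defect. Growth inhibition was scored against vehicle-treated controls.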

[6] = NCI Yeast Anticancer Drug Screen. Data for the mlh1 rad18 strain (AID 175); conditions: S. cerevisiae mlh1 rad18 strain growth inhibition; at 50.0 µM; active compounds read high
How it was run: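 Compound-treated yeast growth, normalised to vehicle controls. Strain bears defined DNA repair mutations.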

Measured: growth inhibition

CC(=O)/C(=C\I)c1ccccc1
active: [1] 87.8% | [2] 91.8% | [3] 85.4% | [4] 89.9% | [5] 89.5% | [6] 85.5%

COC(=O)N1C(C#N)=CCc2ccccc21
inactive: [1] 26.4% | [2] 31.2% | [3] 16.9% | [4] -6.25% | [5] 3.8% | [6] 5.65%

COc1ccc(C23OCN(c4ccccc4)C2(c2ccc(OC)cc2)c2ccccc2N3C)cc1 (stereo unspecified)
inactive: [1] 4.15% | [2] -6.85% | [3] -25.4% | [4] -0.25% | [5] -2.25% | [6] 11.3%

Nc1ncnc(N)c1NC(=O)c1cccc(-c2ccccc2)c1
inactive: [1] 2.85% | [2] 41.1% | [3] 23.9% | [4] 0.8% | [5] 34.9% | [6] -21.1%

COc1c(O)ccc(/C=N/NC(=S)NCOCCOC(C)=O)c1OC
inactive: [1] 0.85% | [2] -3.8% | [3] 1.7% | [4] 21.9% | [5] 9.95% | [6] -10.6%

CC(C)(c1ccc([N+](=O)[O-])cc1)c1ccc(N)c([N+](=O)[O-])c1
inactive: [1] 0.65% | [2] -9.65% | [3] -10.6% | [4] 0.1% | [5] -9.1% | [6] -13.1%

O=[N+]([O-])c1c(O)c2nonc2c2nn(-c3ccccc3)nc12
inactive: [1] 1.7% | [2] 15% | [3] 55.4% | [4] 25.8% | [5] -15.7% | [6] -15.4%

CC12CCCCC1C1=C(CCCC1)CC2 (stereo unspecified)
inactive: [1] -4.1% | [2] -4.95% | [3] -5.35% | [4] 9.4% | [5] 6.7% | [6] -17.6%

CC(C)CCOC(=O)CC(CC(=O)OCCC(C)C)C(=O)OCCC(C)C
inactive: [1] 20.9% | [2] -14.5% | [3] 6.35% | [4] 5.9% | [5] -18.1% | [6] 8.15%

Cc1cc(Br)c(NC(=O)c2csnn2)c(Br)c1
inactive: [1] -31% | [2] -13.6% | [3] -13.6% | [4] -26.8% | [5] 2.65% | [6] -11.4%

CCOC(=O)CNC(=O)NC
inactive: [1] 1.25% | [2] 8.15% | [3] -6.75% | [4] -11.7% | [5] -6.25% | [6] 38%

O=C(Nn1c(-c2ccccc2)nc2ccccc2c1=O)c1cccc([N+](=O)[O-])c1
inactive: [1] -27.8% | [2] -33.9% | [3] -14.2% | [4] 5.5% | [5] 23.8% | [6] 3.85%

O=C1c2ccccc2C(=O)N1CCNc1ccccc1[N+](=O)[O-]
inactive: [1] -9.25% | [2] -12.2% | [3] 7% | [4] -22.9% | [5] 6.5% | [6] -19.2%

C/C(CCn1[nH]c(=O)ccc1=O)=N\NC(=O)C(=O)NN
inactive: [1] -4.75% | [2] -18.4% | [3] -6.55% | [4] 2.55% | [5] 1.55% | [6] -8.2%

Cc1c([N+](=O)[O-])cc(C(C)(C)C)c(OC(=O)CCl)c1[N+](=O)[O-]
active: [1] 99.5% | [2] 99.7% | [3] 99.6% | [4] 99.2% | [5] 99.4% | [6] 99.5%

CN(c1ccccc1)c1cc2c(cc1[N+](=O)[O-])no[n+]2[O-]
active: [1] 97.8% | [2] 98.7% | [3] 98.3% | [4] 98% | [5] 98.2% | [6] 98.8%

CN(C)CCSC(=Nc1ccccc1)N1CCCCC1
inactive: [1] -32.8% | [2] 1.7% | [3] -9.5% | [4] 30.9% | [5] 8.15% | [6] -9.6%

CN(C)S(=O)(=O)C(c1ccccc1)C(c1ccccc1)S(=O)(=O)N(C)C (stereo unspecified)
inactive: [1] 47% | [2] -4.4% | [3] 27.1% | [4] 2% | [5] -4.75% | [6] 1.5%

Nc1nc(N)nc(-c2ccccc2NS(=O)(=O)c2ccc([N+](=O)[O-])cc2)n1
inactive: [1] 1.6% | [2] 21.8% | [3] 6.2% | [4] 3.45% | [5] 11.2% | [6] 38.4%

O=C(c1nc2ccc(Cl)cc2[nH]c1=O)C(O)c1ccccc1 (stereo unspecified)
inactive: [1] 47.5% | [2] 6.95% | [3] 39.4% | [4] 42.9% | [5] 28.9% | [6] 41.8%

COC(=O)[C@]1(C)CCC[C@]2(C)C3=C[C@@H](O)[C@@]4(C(C)C)O[C@H]4[C@]3(O)CC[C@@H]12
inactive: [1] -17.9% | [2] -29.3% | [3] -9.15% | [4] -2.7% | [5] -8.25% | [6] -26.6%

CC(=O)OC(c1ccccc1)C1(c2ccccc2)OCCO1 (stereo unspecified)
inactive: [1] -9.2% | [2] 7.5% | [3] 5.75% | [4] -33% | [5] 1.4% | [6] 17.1%

CC(C)=C(CSC#N)S(=O)(=O)c1ccc(C)cc1
inactive: [1] 0.45% | [2] 14.2% | [3] 7.1% | [4] -5.1% | [5] 36.9% | [6] 14.7%

Cn1cnc([N+](=O)[O-])c1Sc1nccn1-c1ccccc1
inactive: [1] -10.8% | [2] -7.1% | [3] -7.8% | [4] 22.2% | [5] 0.75% | [6] -2.85%

COc1cc(N(Cc2ccc3oc(=O)c(-c4ccccc4)nc3c2)Cc2ccc3oc(=O)c(-c4ccccc4)nc3c2)cc(OC)c1OC
inactive: [1] 29.6% | [2] -2.45% | [3] 13.5% | [4] -35.1% | [5] 15% | [6] 9.15%

CC(=O)/C=C(/C=N/O)c1ccccc1
inactive: [1] 10.7% | [2] -27.1% | [3] 14.2% | [4] 7.75% | [5] 10.1% | [6] -55.8%

CC(=O)CCC(CC=O)C(C)C (stereo unspecified)
inactive: [1] 3.35% | [2] 0% | [3] 7.6% | [4] -4.9% | [5] -3.65% | [6] 2.6%

CC(C)OC(=S)Nc1ccc(Cl)c(COC(C)(C)C)c1
inactive: [1] -5.8% | [2] -16.2% | [3] -4.65% | [4] 7.6% | [5] -10.1% | [6] -7.4%

O=C(NSNc1ccccc1)c1ccccc1
inactive: [1] 0.8% | [2] -3% | [3] -7.6% | [4] -69.7% | [5] -0.6% | [6] -4.05%

Cc1cccc(Cc2ccccc2C(=O)c2ccccc2)c1C
inactive: [1] 5.75% | [2] -6.75% | [3] -5.5% | [4] -19.2% | [5] 7.4% | [6] -17.1%

Cc1cc(C)c(C)c(CC(C)(CI)CI)c1C
inactive: [1] 20.3% | [2] -13.2% | [3] -4.7% | [4] 0.65% | [5] -8.05% | [6] -3.6%

Cc1ccc2nc(CC(=O)c3ccc4ccccc4c3)c(=O)[nH]c2c1
inactive: [1] 6.4% | [2] 9.65% | [3] 9.2% | [4] 13.3% | [5] 3.15% | [6] 22.1%

O=C(NC1CCCCC1)OCc1c(COC(=O)NC2CCCCC2)c2cccn2c2c1cnn2-c1ccccc1
inactive: [1] 3.7% | [2] 3.4% | [3] -27.6% | [4] 3.1% | [5] -2.95% | [6] 19.1%

CCCC(C)(CC)C(=O)O (stereo unspecified)
inactive: [1] 7.45% | [2] -14.8% | [3] 14.4% | [4] -10.3% | [5] 1.95% | [6] 34.8%

CC(=O)OCCOc1ccccc1Cl
inactive: [1] 2.75% | [2] -5.8% | [3] 3.25% | [4] -16.9% | [5] -23.1% | [6] -13.1%

Cc1ccc(S(=O)(=O)OCC23CCC(CO)(CC2)CC3)cc1
inactive: [1] 9.75% | [2] -2.45% | [3] -0.85% | [4] 15.7% | [5] 27.2% | [6] 14.2%
